According to PubChem BioAssay (EPA / NIEHS):
Several values for one entry are separate records, joined by “and”; a condition that tells them apart may be missing. Equal entries are not always repeated. Where a structure was tested more than once in an assay, its records may differ in their call. Activity calls are given as the source filed them. Rule for the calls: active = hit-call score of the fitted dose curve at least 0.9, where 1 is the maximum; inactive = score below 0.9.

read-out: Intercellular Adhesion Molecule 1 (ICAM1), ICAM1 (gene 3383); experiment: BSK_BE3C_ICAM1: BioMAP Diversity Plus: BE3C Assay for Intercellular Adhesion Molecule 1 (ICAM1) Biomarker Activity (AID 2284278); conditions: primary human bronchial epithelial cells
Experimental: BSK_BE3C is a cell-based, multiplexed-readout assay that uses bronchial epithelial cell, a human lung primary cell, with measurements taken at 24 hours after chemical dosing in a 96-well plate.BSK_BE3C_ICAM1 is an assay component measured in the BSK_BE3C assay. It measures ICAM-1 antibody related to regulation of gene expression using ELISA technology.Data from the assay component BSK_BE3C_ICAM1 was analyzed at the endpoint, BSK_BE3C_ICAM1, in the positive analysis fitting direction relative to DMSO as the negative control and baseline of activity. Using a type of binding reporter, gain or loss-of-signal activity can be used to understand protein changes. To generalize the intended target to other relatable targets, this assay endpoint is annotated to the 'cell adhesion molecules' intended target family, where the subfamily is 'Immunoglobulin CAM'.
The levels of cell surface (or secreted, indicated by the prefix "s") biomarker endpoints were measured by ELISA. Overt cytotoxicity to cells in confluent adherent cultures (all systems other than the BT system) was assessed by measuring total protein levels using sulforhodamine B (SRB) staining in parallel cultures at the time of biomarker measurements, indicated as SRB endpoints. For proliferation assays for adherent cell types, individual cell types are cultured at sub-confluence and relative cell numbers quantified by SRB staining at time points optimized for each system (48 h: 3C and CASM3C systems; 72 h: BT and HDF3CGF systems; 96 h: SAg system). SRB was performed by staining cells with 0.1% SRB after fixation with 10% TCA and reading wells at 560 nm.Viability and proliferation of PBMC (T cells) was quantified by Alamar Blue reduction for the SAg and BT systems. For PBMC viability (referred to as PBMC Cytotoxicity within the assay endpoint names), cells were plated (75,000/well in a 96-well plate) and then chemical samples added for 1 h before addition of activators, SEB and TSST-1 (20 ng/mL final concentration each). Cells were incubated for 90 h. Then, Alamar Blue (20 uL/well) (Invitrogen, Cat DAL1100) was added for 6 h, and the plates were read with a fluorescence microplate reader at 546/580 nm (excitation/emission). For PBMC proliferation, cells were plated and activated as above but incubated for only 16 h prior to addition of Alamar Blue. Plates were read after 6 h.

SMILES | outcome | AC50
OC(C(F)(F)F)(C(F)(F)F)C(O)(C(F)(F)F)C(F)(F)F | inactive | 44.7 µM (active)
CC(C)C1OCCN1CCOC(=O)NCCCCCCNC(=O)OCCN1CCOC1C(C)C (stereo not drawn) | inactive | 
Cc1c(C(N)=O)cc([N+](=O)[O-])cc1[N+](=O)[O-] | inactive | 
C1CN(CCOCCN2CCOCC2)CCO1 | inactive | 
CN(C)Cc1cc(C(C)(C)C)c(O)c(C(C)(C)C)c1 | inactive | 
CCC[Si](OC(C)=O)(OC(C)=O)OC(C)=O | inactive | 
COc1cc(CNC(=O)CCCC/C=C/C(C)C)ccc1O | inactive | 
COc1ccc(C(=O)c2ccccc2O)c(O)c1 | inactive | 
O=[N+]([O-])c1cc(S(=O)(=O)Nc2ccccc2)ccc1Nc1ccccc1 |  | 29.2 µM (active) and 37 µM (active)
COc1ccccc1Oc1c(NS(=O)(=O)c2ccc(C(C)(C)C)cc2)nc(-c2ncccn2)nc1OCCO | inactive | 
CC[N+](CC)(CC(=O)Nc1c(C)cccc1C)Cc1ccccc1 (tested in a mixture with another compound) | inactive | 
CCCCC(CC)COC(=O)C=Cc1ccc(OC)cc1 (stereo not drawn) | inactive | 
